Reference: PubChem BioAssay AID686978 (National Center for Advancing Translational Sciences (NCATS), 2013)
Screen size: about 420,000 compounds; about 64,000 (15%) were called active. Roughly 27% stayed inconclusive and do not appear here. The call rests on the fitted dose curve; in most records, active means well fitted inhibition curve with a large enough effect; inconclusive means small, poorly fitted or top-dose-only effect; inactive means flat fitted curve, though single readings scatter. These entries were drawn from the full list. Entries that show only a call come without a potency.

Test: qHTS for Inhibitors of human tyrosyl-DNA phosphodiesterase 1 (TDP1): qHTS in cells in absence of CPT; further: nearly all actives have a fitted effect of over 55% in size
Conditions: DT40 Tdp1-/- hTDP1 cells, no CPT, ATP luminescence, 48 h; activity change, negative = growth inhibition: at 46.2 µM (top of the series)
Outline: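 Luminescent ATP content (CellTiter-Glo) served as the growth readout. Knockout chicken DT40 cells expressing human TDP1 were exposed to compounds without camptothecin for a minimum 48 hr at 37 °C.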
Potency means the concentration at half of the fitted maximal effect.

Row | Structure (SMILES) | Potency
1 | O=S(=O)(Nc1ccccc1Br)c1cccs1 | inactive
2 | CCOC(=O)[C@]12CCC=C1N(Cc1ccco1)C(=O)[C@H](CC(=O)N1CCSCC1)C2 | inactive
3 | CCOC(=O)c1sc(NC(=O)CSc2n[nH]c(CC)n2)nc1C | inactive
4 | COc1cc(CN(C(=O)c2ccccc2Br)c2ccccn2)cc(OC)c1OC | 13 µM (active)
5 | Cc1cc2ccccc2n1CCNC(=O)c1ccc(F)cc1 | 18.4 µM (active)
6 | COc1ccc(-c2ccc(CN3C(C(C)C)C(=O)N(Cc4cn(CC5CCCCC5)nn4)CCS3(=O)=O)cc2)cn1 (stereo not given) | 23.1 µM (active)
7 | O=C(CN1C(=O)CCn2nc(-c3ccccc3)cc21)NCc1ccccc1 | inactive
8 | C=CCc1ccccc1OCC(=O)N/N=C/c1ccccc1OCC | inactive
9 | c1n[nH]c(NCc2ccc3c(c2)OCO3)n1 | inactive
10 | Cc1cc(C)c(-c2c(O)c3ccccc3n(C)c2=O)c(C)c1 | inactive
11 | C=CCNC(=O)CC12CC3CC(C1)CC(CC(=O)NCC=C)(C3)C2 | inactive
12 | CCC(=O)N(CCc1ccccc1)Cc1cc2cc(C)ccc2[nH]c1=O | inactive
13 | O=C(CC1CCCCC1)NCc1ccco1 | inactive
14 | CC(C)CNC(=O)C1(C)CCCN1C(=O)CSc1ccccc1 (stereo not given) | inactive
15 | COCCn1c(SCC(=O)Nc2cc(Cl)ccc2OC)nc2c(c1=O)SC(C)C2 (stereo not given) | 20.6 µM (active)
16 | O=C(O)c1ccc(Cn2cnc3c(=S)nc[nH]c32)cc1 | inactive
17 | Cc1nc(Cl)c(C#N)c2c1CCCC2 | inactive
18 | COc1ccc(C(C#N)=C2C=CC(=NO)c3ccccc32)cc1 | 0.82 µM (active)
19 | Cc1ccc(C(=O)Nc2ccn(C)n2)cc1 | inactive
20 | COc1cc(NC(=O)CN2CCN(S(=O)(=O)c3ccc(Br)cc3)CC2)cc(OC)c1 | inactive
21 | CC(=O)Nc1ccc(S(=O)(=O)NC(C)C(=O)OCC(=O)NC2CCCC2)cc1 (stereo not given) | inactive
22 | Cc1ccc(C)c(S(=O)(=O)N2CCN(CC(=O)Nc3ccc([N+](=O)[O-])cc3)CC2)c1 | 16.4 µM (active)
23 | NS(=O)(=O)c1ccc(CCNC(=O)COC(=O)COc2cccc(C(F)(F)F)c2)cc1 | inactive

Row | Structure (SMILES) | Potency
24 | COc1ccc(N2C(=O)CCC(C(=O)Nc3ccccn3)C2c2ccc(OC)c(OC)c2)cc1 (stereo not given) | inactive
25 | CCc1ccc(NC(=O)CCNS(=O)(=O)c2cccs2)cc1 | inactive
26 | Cc1ccc(S(=O)(=O)Nc2nc3ccccc3nc2N2CCc3ccccc3C2)cc1 | inactive
27 | O=C1NC(=O)C(c2ccc(Cl)cc2)N1 (stereo not given) | inactive
28 | Nc1nc(NCC(=O)O)nc(N2CCCCCC2)c1[N+](=O)[O-] | inactive
29 | CCOC(=O)N1CCN(C(=O)c2cn(C)c3ccc(S(=O)(=O)N4CCCC4)cc3c2=O)CC1 | inactive
30 | CN(CCC#N)c1ncnc2scc(-c3ccccc3)c12 | 14.6 µM (active)
31 | O=c1oc2ccccc2c(CNc2ccccc2)c1[N+](=O)[O-] | inactive
32 | O=S(=O)(/C=C/c1ccccc1)N1CCNCC1 | inactive
33 | Cn1c(=O)c(=O)n(C)c2cc(NC(=O)c3ccccc3Br)ccc21 | inactive
34 | CNc1nc(SC)nc(N(C#N)CC(=O)OC)n1 | inactive
35 | COc1ccc(Nc2nc(-c3ccccc3)cs2)cc1 | inactive
36 | CCOc1cc2[nH]c(=O)n(Cc3ccc(C(=O)NCCCN4CCCC4=O)cc3)c(=O)c2cc1OCC | inactive
37 | CCN(CC)Cc1c(C(=O)N/N=C/c2cccc(OCc3ccc(F)cc3)c2)nnn1-c1nonc1N | inactive
38 | COc1ccc(CCNC(=O)Cn2c(=O)n(-c3ccccc3)c(=O)c3c(C)c(C)sc32)cc1OC | inactive
39 | NC(=O)Cn1c(=O)oc2ccccc21 | inactive
40 | CC(=O)c1cccc(-c2cnc3c(NC=O)cc(-c4ccc(N5CCN(C)CC5)cc4)cn23)c1 | 16.4 µM (active)
41 | CN(CC(=O)Nc1ccccc1C(F)(F)F)C(=O)Cc1ccccc1F | inactive
42 | O=C(CC(c1ccccc1)c1ccccc1)NCC(O)c1ccc([N+](=O)[O-])cc1 (stereo not given) | inactive
43 | C/C(=N\NC(=O)c1ccccc1C)c1ccc(N2CCOCC2)cc1 | inactive
44 | COc1ccc(C2Nc3ccc(NC(=O)COC(C)=O)cc3C(=O)N2Cc2ccccc2)cc1COc1ccc(NC(C)=O)cc1 (stereo not given) | 12.6 µM (active)
45 | CCOc1ccc(CCNC(=O)COC(=O)c2ccc(C)c(S(=O)(=O)N3CCOCC3)c2)cc1OCC | inactive
